PREPL inh: inhibitors of human prolyl oligopeptidase-like enzyme PREPL; Q4J6C6; recombinant PREPL, fluorescence polarization activity-based probe; inhibition, % at 5.96 µM; 0.68% of 320,000 active; AID 2751; in the data active = inhibition above about 43%;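 also: 0% = enzyme with DMSO and 100% = wells lacking enzyme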
Target sequence (Q4J6C6 whole entry, looked up): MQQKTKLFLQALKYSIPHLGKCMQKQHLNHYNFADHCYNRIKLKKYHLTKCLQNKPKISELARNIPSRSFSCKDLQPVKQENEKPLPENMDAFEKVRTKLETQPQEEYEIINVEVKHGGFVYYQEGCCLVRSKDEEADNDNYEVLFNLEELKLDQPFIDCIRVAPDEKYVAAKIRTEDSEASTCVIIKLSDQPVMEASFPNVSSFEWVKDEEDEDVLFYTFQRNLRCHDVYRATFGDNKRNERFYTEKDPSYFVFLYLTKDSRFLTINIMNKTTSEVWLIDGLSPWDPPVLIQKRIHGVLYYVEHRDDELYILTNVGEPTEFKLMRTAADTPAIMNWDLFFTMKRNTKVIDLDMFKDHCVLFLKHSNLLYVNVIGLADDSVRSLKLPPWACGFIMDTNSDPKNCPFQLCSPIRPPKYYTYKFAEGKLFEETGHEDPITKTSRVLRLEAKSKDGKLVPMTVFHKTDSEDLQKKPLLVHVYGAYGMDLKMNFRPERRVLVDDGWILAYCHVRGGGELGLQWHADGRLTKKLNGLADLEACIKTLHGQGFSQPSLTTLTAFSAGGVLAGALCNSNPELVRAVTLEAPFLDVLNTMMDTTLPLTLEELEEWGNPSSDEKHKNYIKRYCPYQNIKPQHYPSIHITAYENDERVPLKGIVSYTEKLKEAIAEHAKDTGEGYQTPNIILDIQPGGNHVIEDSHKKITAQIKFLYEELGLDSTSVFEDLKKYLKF
NadD block: NadD (S. aureus) enzyme inhibition. inhibition, % at 20 µM. 0.78% of 360,000 active. AID 602399. purified NadD enzyme, colorimetric absorbance read-out; in the data active = inhibition above about 26%
PP5 inh: PP5 (human) phosphatase inhibition; purified PP5c, OMFP substrate fluorescence; inhibition, % at 6.7 µM; 0.18% of 320,000 active; AID 1987;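 active = inhibition above the campaign's mean inhibition across all tested compounds plus 3 SD, cut at about 9.5% in these data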;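 also: 0% = DMSO only and 100% = 100 µM cantharidin control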
Rpn11 block: inhibitors of human proteasome Rpn11; O00487; human 26S proteasome, Ub4-pepOG fluorescence polarization; 20S core pre-blocked with epoxomicin; inhibition, % at 20 µM; 0.59% of 360,000 active;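 active = inhibition at 20 µM, scaled to each plate's controls, above about 33%, limit read from the data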
PP1 inh: counter-screen for PP5 inhibitors: inhibitors of human PP1-alpha; 0.9% of 320,000 active; purified PP1alpha, OMFP fluorescence; P62136; inhibition, % at 6.7 µM;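 active = inhibition above the mean inhibition of all tested compounds plus 3 SD, computed separately for each screening campaign, cut at about 15% in these data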
Active calls of the source: *. A selection: hits, their analogues and other compounds. The true share with any hit is near 2.4%.

How did CCCCOC(=O)c1ccc(N=Nc2c(C)c(C#N)c(O)[nH]c2=O)cc1 do in these assays?
PREPL inh: 17; NadD block: 52*; PP5 inh: 1; PP1 inh: 14

Results for Cc1nn(-c2ccccc2)c(N2CCCC2)c1/C=N/NC(=O)c1cc2ccccc2cc1O ?
PREPL inh: 9; NadD block: 39*; PP5 inh: 2; PP1 inh: 10

Results for COc1ccc(OC)c(NC(=O)c2[nH]c(C)c(C(C)=O)c2C)c1 ?
PREPL inh: 2; NadD block: -5; PP5 inh: 2; Rpn11 block: -1; PP1 inh: 2

What do the screens show for `COc1cc2c(cc1NC(=S)Nc1cccc(C)c1)oc1ccccc12`?
PREPL inh: 44*; NadD block: 12; PP5 inh: 1; Rpn11 block: 4; PP1 inh: -5

Results for CC(C)CCN(C(=O)c1ccccn1)c1c(N)n(Cc2ccccc2)c(=O)[nH]c1=O ?
PREPL inh: 20; NadD block: 15; Rpn11 block: 1

How did C(#CC1CCCC1)c1ccc2c(c1)COc1c3ccccc3nn1-2 do in these assays?
PREPL inh: 11; NadD block: 0; PP5 inh: -4; Rpn11 block: 1; PP1 inh: -4

Results for O=C(N/N=C/c1ccc(O)cc1O)c1ccc(CN2C(=O)c3cccc4cccc2c34)cc1 ?
PREPL inh: 26; NadD block: 44*; PP5 inh: -2; Rpn11 block: 19; PP1 inh: 14

What do the screens show for `CCCn1c(=O)c(C(=O)NNC(=O)c2ccccc2Cl)c(O)c2ccccc21`?
PREPL inh: 3; NadD block: 14; PP5 inh: 1; Rpn11 block: 6; PP1 inh: 6

How did N=C1/C(=C\c2ccc(OC(=O)c3ccc(F)cc3)cc2)C(=O)N=C2SC(N3CCCC3)=NN12 do in these assays?
PREPL inh: 33; NadD block: 51*; PP5 inh: -1; Rpn11 block: 9; PP1 inh: 1

What do the screens show for `CCOC(=O)c1c(C)[nH]c(C(=O)N/N=C/c2cc([N+](=O)[O-])ccc2O)c1C`?
PREPL inh: 4; NadD block: 33*; PP5 inh: 2; Rpn11 block: 3; PP1 inh: 6

How did CC(C)NC(=O)Nc1ccc2c(c1)C(=O)N([C@@H](C)CO)C[C@H](C)[C@H](CN(C)S(=O)(=O)c1ccccc1)OCCCC[C@H](C)O2 do in these assays?
NadD block: 4; Rpn11 block: 3

What do the screens show for `O=C(COc1ccc2ccc(=O)oc2c1)Nc1ccc(N2CCOCC2)cc1`?
PREPL inh: 11; NadD block: -10; PP5 inh: -1; Rpn11 block: -2; PP1 inh: -6

Results for Cc1sc(NC(=O)CSc2n[nH]c(N)n2)c(C#N)c1C ?
NadD block: 13; Rpn11 block: 32

Results for Cc1ccc(S(=O)(=O)N2CCN(C(=O)COC(=O)/C=C/c3ccccc3[N+](=O)[O-])CC2)c(C)c1 ?
PREPL inh: 17; NadD block: -1; PP5 inh: 2; Rpn11 block: -8; PP1 inh: 0

Results for Cc1ccccc1C(=O)O/N=C(\N)c1cccc([N+](=O)[O-])c1 ?
PREPL inh: 11; NadD block: -5; PP5 inh: 2; Rpn11 block: -2; PP1 inh: 2

Results for COc1cccc(-c2csc(N3CCN(C(=S)Nc4ccccc4Cl)CC3)n2)c1 ?
PREPL inh: 6; NadD block: 6; PP5 inh: 5; Rpn11 block: 10; PP1 inh: -2

How did Cc1ccccc1NC(=O)Cn1nnc(C(=O)NCc2ccco2)c1N do in these assays?
PREPL inh: -1; NadD block: 0; PP5 inh: 0; Rpn11 block: 5; PP1 inh: -3

How did Clc1cccc(/C=N/Nc2nc(Cl)nc3ccccc23)c1 do in these assays?
PREPL inh: 46*; NadD block: 23; PP5 inh: 1; Rpn11 block: 4; PP1 inh: 5

What do the screens show for `O=C(COC(=O)COc1ccc(Cl)cc1Br)NC1CCCC1`?
NadD block: -5; Rpn11 block: -2

How did N#C/C(=C\c1ccc(O)c(O)c1)C(=O)Nc1cccc2ncccc12 do in these assays?
PREPL inh: 29; NadD block: 86*; PP5 inh: 2; Rpn11 block: 14; PP1 inh: 13

Results for Cc1ccc(C(=O)C2=C(O)C(=O)N(Cc3cccnc3)C2c2ccc(OC(C)C)cc2)o1 (centres undefined) ?
PREPL inh: 9; NadD block: 11; PP5 inh: -1; Rpn11 block: 2; PP1 inh: 20*

Results for O=C1C(F)=CC(COC(c2ccccc2)(c2ccccc2)c2ccccc2)OC1n1cc(F)c(=O)[nH]c1=O (centres undefined) ?
NadD block: 51*; Rpn11 block: 6

How did CCC(CC)C(=O)N(C)c1c(C)nc2c(OCc3ccccc3C)cccn12 do in these assays?
NadD block: -1; Rpn11 block: 4

How did CCN(CC)c1ccc(NC(=O)c2ccc3c(c2)c(C)c(C)n3C)cc1 do in these assays?
PREPL inh: 15; NadD block: 11; PP5 inh: 3; Rpn11 block: 16; PP1 inh: 17*

Results for O=C1C2N=NN(CC(=O)N3N=C(c4ccccc4)CC3c3ccc([N+](=O)[O-])cc3)C2C(=O)N1c1ccccc1 (centres undefined) ?
PREPL inh: 29; PP5 inh: 0; PP1 inh: 16*

What do the screens show for `O=C(N/N=C/c1sc(N2CCCCC2)nc1-c1cccs1)C1CC1`?
PREPL inh: 3; NadD block: 0; PP5 inh: 2; Rpn11 block: 23; PP1 inh: 0

What do the screens show for `CCOC(=O)c1c(NC(=O)C(=O)N/N=C/c2ccc(O)c(OC)c2)sc2c1CCCCC2`?
PREPL inh: 43; NadD block: 32*; PP5 inh: 1; Rpn11 block: -5; PP1 inh: 4

What do the screens show for `CCn1nnnc1NCc1ccc(SC)cc1`?
NadD block: -3; Rpn11 block: -4

Results for CCOC(=O)c1ccccc1NC(=O)COC(=O)CN1C(=O)C2CC=CCC2C1=O (centres undefined) ?
PREPL inh: 17; NadD block: -5; PP5 inh: 2; Rpn11 block: -15; PP1 inh: -1

What do the screens show for `Cc1cccc2cc(/C=C3\N=C(c4ccccc4)OC3=O)c(N3CCOCC3)nc12`?
PREPL inh: 4; NadD block: 32*; PP5 inh: 3; Rpn11 block: 40*; PP1 inh: 1

Results for COc1cc([N+](=O)[O-])cc(/C=N/NC(=O)c2ccc(C)nc2)c1O ?
PREPL inh: 17; NadD block: -1; PP5 inh: 5; Rpn11 block: -3; PP1 inh: 24*

How did COc1ccc(C/C(N)=N/OC(=O)CCc2ccccc2)cc1 do in these assays?
PREPL inh: -3; NadD block: -2; PP5 inh: 3; Rpn11 block: 4; PP1 inh: 0

Screens from PubChem BioAssay.
